Assay results: ChEMBL document CHEMBL3988442, “University of Dundee, Small-Polar-MMV Screening Library” (2021)
In all, about 48,000 compounds went through this assay and about 13,000 (27%) showed an effect of 50% or more. The list shows a part of the results.

Test system: Wolbachia pipientis
Test: Anti-Wolbachia Cell-Based Screen
Assay type: functional
Set-up: scale not given: in the data most compounds retested in dose-response had high values
Conditions: 5 µM

SMILES	Percent Effect [%]
O=C(CN1CCCCCC1)N1CCc2nnc(C3CCCNC3)n2CC1 (configuration not stated)	109
CCc1nc(C(=O)NCc2ccc(N3CCNC(=O)C3)c(F)c2)c[nH]1	-14.99
COCCN1CCCC2(CCN(c3nc(C)nc4ccsc34)C2)C1=O (configuration not stated)	-7.564
CN(C)C(=O)C1(C)CN(Cc2cn(C)c3ccccc23)CCO1 (configuration not stated)	120.9
COC(=O)CC(NC(=O)c1cccc(N2CCCC2=O)c1)C(=O)OC (configuration not stated)	-7.194
CN(C)CCNC(=O)c1ccc(S(=O)(=O)N[C@@H]2CCNC2)cc1	-7.63
Cc1ccc(CN2CCCC3(CCN(Cc4ccoc4)CC3)C2)cc1.O=C(O)C(F)(F)F.O=C(O)C(F)(F)F	12.66
O=C(c1cccc(Cl)c1)N1CC[C@@H](N2CCC(O)CC2)[C@H](O)C1	-1.425
CNC(=O)N1CCC(NC(=O)c2cnn(C)c2)CC1	87.43
CN1CC(c2ccccc2)CC12CCN(C(=O)c1ccc(F)cc1)CC2 (configuration not stated)	-4.742
Cc1cccc(COC[C@H]2CC[C@H]3[C@H](CCN3Cc3ccco3)O2)n1	105.2
Cc1cc(NC(=O)CN2CCCC2c2noc(C3CC3)n2)no1 (configuration not stated)	3.572
Cc1csc(CNCC2CCCN(C(=O)OC(C)(C)C)C2)n1 (configuration not stated)	11.13
COC(=O)C(O)C1CCN(CCc2ccncc2)CC1 (configuration not stated)	-5.946
COCCCn1nnc(C2(NC(=O)c3ccccc3)CCCC2)n1	-42.57
CCC(CNC(=O)c1ccccc1Br)N1CCc2ccccc2C1 (configuration not stated)	-9.585
Cc1nn(C)c(C)c1CN(Cc1cccn1-c1ncccn1)C(C)C	-15.44
COCCOC1CCN(C(C(=O)O)c2ccc(OC)c(F)c2)CC1 (configuration not stated)	107.6
COc1ccsc1C(=O)Nc1cc(Br)c(=O)n(C)c1	-2.156
CC[C@@H](C)[C@@H](N)C(=O)Nc1cccc(-c2cnc(N(C)C)nc2)c1	111.5
COc1ccnc(N2CCN(C(=O)CCc3cnn(C)c3)CC2)n1	36.6
COCCN1CCCCC12CC(=O)N(c1cccc(C#N)c1)C2.O=C(O)C(F)(F)F (configuration not stated)	96.19

SMILES	Percent Effect [%]
CC(C)(C)CN1CC(O)CN(C(=O)c2cccc(C(F)(F)F)c2)CC1=O (configuration not stated)	85.94
Cc1c(C(=O)O)sc2nc(C(F)(F)F)ccc12	-2.496
CCS(=O)(=O)N1CCC2(CC(=O)N(c3cnn(C)c3)C2)C1 (configuration not stated)	-4.174
COc1cccc(C(CO)NC(=O)NC(C)C)c1 (configuration not stated)	-12.05
CC(C)Oc1cc(N2CCC(N3CCC(O)CC3)CC2)nc(N)n1	11.59
CCOc1ccccc1N1CCN(C(=O)NCc2cc[nH]n2)CC1	100.3
CCC(CC)C(O)CNC(=O)Nc1cccc(-c2nccn2C)c1 (configuration not stated)	17.02
CC(c1ncc(-c2ccccc2)o1)N1CCN(C(=O)N(C)C)CC1 (configuration not stated)	106.8
Cc1cccc(-n2cc(C(=O)N3CCn4c(C)nnc4C3)nn2)c1	7.104
COCCCC1(C(=O)O)CCCN(Cc2cc3c(cc2C)OCCO3)C1 (configuration not stated)	-2.058
CCN1CCCC1CN(Cc1ccoc1)CC1CCN(CCOC)CC1 (configuration not stated)	3.887
O=C(c1ccc[nH]1)N1CCC(c2nccn2Cc2ccncc2)CC1	-7.637
CC(C)(C)c1cnc(CN2CCC(NC(=O)NC3CCCCC3)CC2)o1	-3.337
Cc1cc(C(=O)NC(C)c2nnn[nH]2)c2cccc(C)c2n1 (configuration not stated)	0.7589
Cn1ccnc1C(=O)N1CCC2(CCN2c2ncccn2)C1.O=C(O)C(F)(F)F (configuration not stated)	99.87
CN(C)c1ccccc1CN1CCCCC1CNS(C)(=O)=O (configuration not stated)	-10.3
Cc1ccc(-c2nn(-c3cccc(F)c3)cc2CN(C)CCO)o1	-10.45
Cc1ccc(C(=O)N2CCCc3c(c(=O)n(C)n3C)C2)o1	-7.196
Cc1cc(-c2cnn(CCNC(=O)c3cnn(C)c3)c2C2CC2)on1	133.8
CCCn1nc(C(=O)N2CCCC2c2noc(C)n2)ccc1=O (configuration not stated)	-9.694
Cc1cnn(CC2CCCCN2C(=O)Cc2c(C)noc2C)c1 (configuration not stated)	117.3
OCC1(O)CCCN(Cc2noc(-c3ccccc3)n2)C1 (configuration not stated)	97.27

SMILES	Percent Effect [%]
COC(=O)CN(Cc1ccccc1C)C(=O)COCC1CC1	5.451
O=C1NCCCC12CCN(c1nc3c(c(C(F)(F)F)n1)CCCC3)C2 (configuration not stated)	-1.844
CCC(CNC(=O)NCc1cc[nH]n1)N1CCCC1 (configuration not stated)	2.082
O=C(Cc1ccc(O)cc1)N1CCCC(O)(CN2CCOCC2)CC1 (configuration not stated)	136.3
O=C(NCC(O)c1cccc(F)c1)c1cccnc1O (configuration not stated)	-4.303
Cc1cc(CNS(=O)(=O)CCCC#N)ccc1N(C)C	89.17
COc1ccc(N(c2ccccc2)c2ccc(C(=O)O)s2)cc1	119.4
O=C1CC2(CCN(CC3CC3)CC2)CN1Cc1cc(F)cc(F)c1	122.7
CC(=O)Nc1nc(C)c(S(=O)(=O)NCCc2ccccn2)s1	90.82
Cc1ccc(NC(=O)N2CCC(NC(=O)c3ccc(C)o3)CC2)cc1	-6.266
Cc1cn[nH]c1C1COCCN1C(=O)c1ccc2c(c1)CCCC2 (configuration not stated)	108.4
COc1ccc(-n2ncc(C(=O)NCC3COC(C)(C)O3)c2N)cc1 (configuration not stated)	-3.479
OC1CCN(c2ccc(CNc3nc4ccccc4o3)cc2F)CC1	-1.066
Cc1c(-c2c(-c3ccccc3)ncn2[C@H](CO)C(=O)O)cnn1C	-0.2965
CC(=O)NCc1ccc(C(=O)N2CCCCC2Cn2cccn2)o1 (configuration not stated)	-0.4212
CC(C)n1cnc2c1C(C(=O)N(C)C)N(Cc1ccccc1)CC2.O=C(O)C(F)(F)F (configuration not stated)	-8.577
CC(C(=O)NCc1ccnc(N2CCN(C)CC2)c1)n1cccn1 (configuration not stated)	-2.51
CS(=O)(=O)N1CCC(Oc2ccc(C(=O)NC3CCOC3)cc2Cl)CC1 (configuration not stated)	6.025
COCc1cc(N(C)Cc2ccccn2)nc(C(C)(C)C)n1	-4.697
NC(=O)NCC(=O)N1CCC(c2cc(-c3ccccc3Cl)n[nH]2)CC1	9.084
COCCCn1ccnc1-c1cnc(OC)nc1	-18.72
CC(C)(C)c1cnc(CNc2cccc(Cn3cnnc3)c2)o1	-22.9

SMILES	Percent Effect [%]
CNC(=O)N1CCc2nc(C(=O)Nc3cccnc3)sc2CC1	-5.762
Cn1cccc(NC(=O)N2CCC(CSc3ccccc3)C2)c1=O (configuration not stated)	-5.186
CC(=O)c1ccc(OCC(=O)NS(=O)(=O)c2ccc(Cl)s2)cc1	1.494
Cc1cccc2c1nc1n2[C@@H](CNC(=O)NC(C)C)COC1	-19.06
COc1cccc(OCCNS(C)(=O)=O)c1	78.58
O=C(C1CC1)N1CCC(O)(CN2CCN(c3ccccc3)CC2)C1 (configuration not stated)	101.1
CC(C)CN1CCn2c(COCc3cccnc3)nnc2C1.O=C(O)C(F)(F)F.O=C(O)C(F)(F)F	-7.115
O=C(NCCOCCO)c1cnc(-c2ccccc2)nc1O	-4.282
O=C1NC(c2ccccc2)=N[C@@]12CC[C@@H]1CN(Cc3ccco3)C[C@@H]12	9.656
CNc1ncccc1CN1CCN(C)CC(C(=O)N(C)C)C1 (configuration not stated)	106.5
CCC(Nc1ncnc2sc(C(=O)O)c(C)c12)c1ccnn1C (configuration not stated)	-0.5167
O=C(CC1CC1)N1CC[C@@H]2[C@H](CC1)N(Cc1cccnc1)CCS2(=O)=O.O=C(O)C(F)(F)F.O=C(O)C(F)(F)F	93.65
Cn1ccc(C(=O)N(CC(F)(F)F)c2cccc(Cl)c2)cc1=O	-11.93
CNc1cc(C(=O)NCCC2=CSC3=NCCCN23)ccn1	99.62
CC(Cn1cccn1)NC(=O)Nc1nccs1 (configuration not stated)	-3.735
CC(=O)N1CCc2nc3sc(C(N)=O)c(N)c3c(C(F)(F)F)c2C1	0.4865
Cn1cc(CNCC2Cn3nnc(-c4ccccc4)c3CO2)cn1 (configuration not stated)	-12.32
O=C1C(Sc2cnn[nH]2)CCCN1c1ccccc1F (configuration not stated)	-1.507
Cn1cnc(S(=O)(=O)N2C[C@H](OCC3CC3)[C@H]3OCCC[C@H]32)c1.O=C(O)C(F)(F)F	-7.803
COCC1c2c(cnn2C)CCN1C(=O)c1ccc2c(c1)OCO2 (configuration not stated)	20.59
COc1cncc(N2CCN(Cc3ccco3)CC2)n1	-6.733
O=C(NC1CCCNC1)c1cc(COc2cccc(C(F)(F)F)c2)[nH]n1 (configuration not stated)	2.713

SMILES	Percent Effect [%]
Cc1ccc2cc(C(=O)N3CCC(O)(C(F)(F)F)CC3)ccc2n1	14.37
O=C(c1ccoc1)N1CCC2(CC1)C(=O)Nc1ccccc12	5.078
O=C(NCc1ccccc1)N1Cc2nc(COCC3CC3)oc2C1	6.767
CCc1nsc(N2CCn3c(nnc3-c3ccccc3)C2)n1	-13.36
Cn1cc(CNCCc2nccs2)c(-c2cccnc2)n1	5.46
CC(C)c1noc(CC[C@@H]2CCCN3CCCC[C@H]23)n1	17.3
O=C(c1ccccc1-c1ccccc1)N1CCOC2(CNCCOC2)C1 (configuration not stated)	-21.41
Cc1cc(F)c(S(=O)(=O)NCC(C)(C)N)cc1F.Cl	99.53
Cc1nc2c(c(=O)n1C)CCN(Cc1cc3cc[nH]c3cn1)CC2	-4.621
Cc1nc(C)c(C(=O)N2CCc3c(C)cccc32)o1	-0.835
CCC1CN(C(=O)COc2ccc(NC(C)=O)cc2)CCO1 (configuration not stated)	-18.64
O=C(CCC1CCCCO1)NCc1cnn(-c2ccc(F)cc2F)c1 (configuration not stated)	2.583
CC(C)N(CCS(C)(=O)=O)Cc1csc(Cc2ccc(Cl)cc2)n1	-7.743
Cn1ccnc1COc1ccc(CN2CCC(C(N)=O)CC2)cc1	122.5
O=C(CCn1cccn1)N1CC[C@@H](c2ccc3ccccc3c2)[C@H](O)C1	28.28
CCCNC(=O)CN(C)C1CCN(c2ccc(Cl)cc2)CC1	-1.782
CN(Cc1ccccc1CN1CCCC1)C(=O)c1c(O)cccc1O	-3.98
O=C(c1cccc(CNS(=O)(=O)c2ccccc2F)c1)N1CCCC1	1.767
Cc1ccsc1[C@@H]1CCN(C(=O)c2ccc(-c3cc[nH]n3)cc2)C[C@H]1O	-2.8
